Most compounds without a hit are left out; they make up all but 6.1% or so of the library.
DRD3 antagonist = D3 dopamine receptor (human) antagonism; P35462; AID 652054; max response, negative = inhibition, %; hit rate 2.5% among 360,000; D3R cells, DiscoveRx beta-arrestin luminescence, antagonist mode; active compounds read low; in the data active means max response below about -50%; inconclusive means no clear call, values can overlap the other calls; further: on the % scale 0 is the no-effect control and ±100 the full control effect
Target sequence (P35462 whole entry, looked up): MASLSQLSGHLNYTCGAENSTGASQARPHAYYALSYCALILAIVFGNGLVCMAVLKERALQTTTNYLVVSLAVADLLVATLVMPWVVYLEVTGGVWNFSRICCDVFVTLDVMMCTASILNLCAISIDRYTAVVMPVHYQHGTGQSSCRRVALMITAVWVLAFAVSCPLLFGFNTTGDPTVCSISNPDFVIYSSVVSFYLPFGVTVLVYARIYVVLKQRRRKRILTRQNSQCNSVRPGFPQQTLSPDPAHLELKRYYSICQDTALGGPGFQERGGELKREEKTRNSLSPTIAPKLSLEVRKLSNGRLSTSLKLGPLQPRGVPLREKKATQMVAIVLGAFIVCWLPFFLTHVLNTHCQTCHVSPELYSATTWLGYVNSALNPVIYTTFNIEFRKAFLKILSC
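Cells plated overnight at 1500 cells/well, then exposed to library compounds with dopamine controls for 90 minutes at 37 degrees C. DiscoveRx reagent added for 30–60 minutes at room temperature; luminescence read, quantitative HTS format.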
D1 potentiator = human D1 dopamine receptor positive modulation. HEK293 TREx D1 cells, calcium flux, dopamine EC20 potentiation. potentiation, % at 10 µM. hit rate 0.036% among 360,000; in the data active means potentiation above about 30%; further: 0% is about no effect
D1 antagonist = human D1 dopamine receptor antagonism | activity change, negative = inhibition, % at 10 µM | hit rate 3.2% among 360,000 | HEK293 TREx D1 cells, calcium flux, dopamine EC80; active compounds read low; in the data active means activity change below about -30%; further: on the % scale 0 is the no-effect control and ±100 the full control effect
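Allosteric or orthosteric antagonism assessed as attenuation of the calcium response to EC80 dopamine, added 180 s after compound, in induced HEK293 Trex D1 cells loaded with no-wash calcium dye.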
D1 ag = agonists of human D1 dopamine receptor; P21728; HEK293 T-REx D1 cells, calcium flux, agonist mode; hit rate 1% among 360,000; activation, % at 2 µM; AID 504660; in the data active means activation above about 30%; further: 0% is about no effect
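Agonism was scored from calcium flux recorded over 180 s (1 read/s) after pintool compound addition, following a 10-cycle baseline. Cells were inducible force-coupled HEK293 TREx D1, plated overnight at 30 C and loaded with no-wash calcium dye.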
D3 ag = agonists of human D3 dopamine receptor; D3R DiscoveRx beta-arrestin cells, luminescence, 90 min; AID 652048; P35462; hit rate 0.58% among 410,000; max activation, %; in the data active means max activation above about 30%; further: 0% is about no effect
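Agonist-mode cell screen: cells plated at 1500/well and incubated overnight at 37 °C, then exposed to library compounds for 90 min at 37 °C. Detection reagent was added for 30–60 min at room temperature, and luminescence was read.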
Numbers without * were called inactive; ? = inconclusive; . = no result shown.

SMILES | DRD3 antagonist | D1 potentiator | D1 antagonist | D1 ag | D3 ag
O=c1c2cccnc2n(Cc2cccc(F)c2)c(=O)n1Cc1ccc(F)cc1 | . | -4 | -4 | 11 | -3
COCCNC(=O)c1cc2c(s1)-c1ccc(Cl)cc1SC2 | 9 | -9 | -92* | 4 | -7
Cc1ccc(S(=O)(=O)N2CCC(=O)N(C(CO)Cc3ccccc3)CC2)cc1 (stereo not given) | 2 | -3 | -43* | -1 | -2
COc1ccc(C)cc1NC(=O)C(Cc1ccccc1)NS(=O)(=O)c1cccs1 (stereo not given) | . | -2 | 15 | 0 | -1
COc1ccc(CCC(C)NCc2ccc(C(F)(F)F)cc2)cc1 (stereo not given) | ? | -2 | 0 | 29 | -3
CCS(=O)(=O)c1ncc(Cl)c(C(=O)NCc2ccccc2)n1 | . | -3 | -33* | 1 | -17
Cc1ccccc1-n1c(SCC(=O)Nc2ccccc2Cl)nc2n[nH]c(C)c2c1=N | 33 | -7 | -8 | 4 | 5
OCC1(CCc2ccccc2)CCN(Cc2cc(F)ccc2-n2cccn2)CC1 | -3 | -6 | -32* | 1 | -7
COc1cc(/C=N/N2C(=O)CSC2=S)cc(Br)c1O | -5 | 3 | -2 | 44* | 2
O=C(NCCc1ccccc1)C(=O)NCC(c1cccnc1)N1CCN(c2ccc(F)cc2)CC1 (stereo not given) | . | 1 | 4 | 33* | 6
O=C(Cn1cc(CNCc2ccccc2)nn1)Nc1cc(C(F)(F)F)ccc1Cl | . | -6 | 0 | 3 | .
Cc1cccc(N2CCN(Cc3nc(-c4ccccc4Cl)oc3C)CC2)n1 | 6 | -7 | -31* | 1 | -20
COc1cc(OC)c(OC)cc1/C=C/c1nc2cc3ccccc3cc2c(=O)n1-c1ccc(F)cc1F | . | 2 | 10 | 42* | -3
Cc1ccc(CCNC(=O)c2cc3sccc3n2Cc2ccc(F)cc2)cc1 | . | -4 | -24 | 10 | -19
O=C(Nc1ccccc1C(=O)Nc1ccc(Br)cn1)c1cccc([N+](=O)[O-])c1 | -1 | -2 | 3 | 1 | -5
COc1ccc2c(c1)c1c(c(=O)n(Cc3ccccc3)c(=O)n1CC(=O)Nc1c(C)cccc1C)n2C | . | -3 | -11 | 3 | 0
CCc1nnc(NC(=O)CSc2nc(-c3ccc(F)cc3)cc(-c3ccccc3)c2C#N)s1 | -4 | 4 | 15 | 2 | 1
CCOC(=O)Cc1csc(NC(=O)c2ccc(Br)s2)n1 | . | -7 | -36* | 6 | .
COc1cccc(NC(=O)Cn2c(=O)ccc3cc(S(=O)(=O)N4CCC(C)CC4)ccc32)c1 | . | 0 | 41 | 4 | -6
Cc1ccc(Oc2ccc(NC(=O)Cn3ccsc3=N)cc2)cc1 | 4 | -6 | -29 | 85* | 0
O=C(Nc1nc(-c2ccccc2)nc2ccccc12)c1ccc(F)cc1 | 3 | -7 | -58* | 2 | 1
Nc1ncnc2c1ncn2[C@@H]1O[C@H](CNCc2ccc(-n3cccn3)cc2)[C@@H](O)[C@H]1O | -2 | . | . | . | -24
c1ccc2c(c1)nc1n2CCN1CCNC1CCCCC1 | 0 | -1 | 33 | -1 | -1
O=C(COc1ccc(S(=O)(=O)NC2CCCCC2)cc1)N1CCN(c2ccc(F)cc2)CC1 | -26 | -8 | -30* | 10 | 4
Cc1ccc(NC(=O)CNC(c2ccccc2)c2ccccc2)c(F)c1 | 16 | -1 | 5 | 7 | -2
SMILES | DRD3 antagonist | D1 potentiator | D1 antagonist | D1 ag | D3 ag
Cc1ccc(/C=C/C(=O)Nc2cc(S(=O)(=O)N3CCOCC3)ccc2N2CCOCC2)cc1 | 5 | . | 5 | 8 | -5
O=C(Nc1ccc(Cl)cc1)Nc1ccccc1NS(=O)(=O)c1cccs1 | -7 | -13 | -33* | 21 | -6
O=C1NC[C@@H](CCCCN2CCN(Cc3ccccc3)C(=O)C2=O)N(CCC2CCCCC2)C1=O | 0 | . | . | . | -8
Cc1ccc(CN2CCCn3nc(C(=O)NCC(C)c4ccccc4)cc3C2=O)cc1 (stereo not given) | . | 1 | 17 | 7 | -15
O=C(Nc1cccc(Cl)c1)OCCN1CCN(Cc2ccccc2)CCC1=O | -17 | -7 | -8 | 14 | 34*
Cc1cc(C)nc(N2CCC(C(=O)N3CCN(c4cc(Cl)ccc4C)CC3)CC2)n1 | 115 | 13 | 4 | 2 | 65*
Cc1nc(N2CCC(C)CC2)c2c(C)c(C(=O)Nc3ccccc3C(F)(F)F)sc2n1 | 77 | -1 | 22 | 2 | 31*

Compound activity as filed in PubChem BioAssay.
